Test systems include HCT-15 colon; HT29 colon; SNB-75 CNS; SNB-19 CNS; U251 CNS; PC-3 prostate; SK-MEL-5 melanoma; UACC-62 melanoma; LOX IMVI melanoma; SK-MEL-28 melanoma; SK-MEL-2 melanoma; EKVX NSCLC; SN12C renal; UO-31 renal; TK-10 renal; ACHN renal; CAKI-1 renal; A498 renal; CCRF-CEM leukemia; MOLT-4 leukemia.
Holding throughout (assay): NCI-60 one-dose screen, 48 h (100 = growth as untreated, 0 = no growth, -100 = all killed)
What all share (settings): 10 µM unless noted

Compounds without any hit were thinned out: in the full panel of roughly 83,000, 20% have a hit.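 Method: cells in 96-well plates; compound added at one concentration; 48 h incubation; percent growth measured; values under 10 scored active.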 Unmarked numbers belong to inactive results. Calls of active or inactive are those of the source.

Take `Cn1cc(-c2cc3ncnc(Nc4ccc(CC(=O)Nc5nc(C(C)(C)C)cs5)cc4)c3s2)cn1`: the growth was 26.6% in the experiment on HCT-15 colon; 49.9% with HT29 colon; 50.9% in the experiment on SNB-75 CNS; 94.5% in the experiment with SNB-19 CNS; 66% in the experiment with U251 CNS; 41.4% with PC-3 prostate. Also, the growth in the experiment with SK-MEL-5 melanoma was 53%; with UACC-62 melanoma it was 40.3%; in the experiment on LOX IMVI melanoma it was 26.3%; in the experiment with SK-MEL-28 melanoma, 68.9%; in the experiment on SK-MEL-2 melanoma it was 36.5%; with EKVX NSCLC, 48%. The growth in the experiment on SN12C renal was 23.6%; in the experiment on UO-31 renal, 31.6%; in the experiment on TK-10 renal, 44.7%; with ACHN renal, 18.6%; with CAKI-1 renal, 7.53% (active); in the experiment on A498 renal, -4.34% (active). Further, the growth with CCRF-CEM leukemia was 23.1%; with MOLT-4 leukemia it was 16%.
Turning to `O=C(N/N=C\c1ccc(F)cc1)c1ccc2nc(-c3ccc(Br)cc3)[nH]c2c1`, the growth in the experiment with HCT-15 colon was 22.2%; in the experiment on HT29 colon it was -58.9% (active); with SNB-75 CNS, 53.7%; in the experiment on SNB-19 CNS, 23.2%; with U251 CNS, -62.1% (active); in the experiment with PC-3 prostate, 40.4%. Also, the growth is 56.3% in the experiment on SK-MEL-5 melanoma; 49.2% in the experiment on UACC-62 melanoma; -12.3% (active) in the experiment on LOX IMVI melanoma; 10.8% in the experiment with SK-MEL-28 melanoma; 83.2% in the experiment on SK-MEL-2 melanoma; 53.1% in the experiment on EKVX NSCLC. The growth is 29.4% in the experiment with SN12C renal; 55.4% with UO-31 renal; 42.4% with TK-10 renal; 12% in the experiment on ACHN renal; 43% in the experiment on CAKI-1 renal; 80.8% in the experiment on A498 renal. Further, the growth in the experiment with CCRF-CEM leukemia is 53.6%; with MOLT-4 leukemia, 31.7%.
On to `O=C1Nc2ccccc2/C1=C/c1ccc(OCC(=O)c2ccccc2)cc1`, for which the growth was 96.8% with HCT-15 colon; 117% in the experiment on HT29 colon; 73.8% in the experiment with SNB-75 CNS; 94.6% in the experiment with SNB-19 CNS; 100% with U251 CNS; 82.9% in the experiment on PC-3 prostate. Further, the growth with SK-MEL-5 melanoma is 97.7%; in the experiment on UACC-62 melanoma, 87.1%; in the experiment on LOX IMVI melanoma, 94.5%; with SK-MEL-28 melanoma, 100%; in the experiment with SK-MEL-2 melanoma, 113%; in the experiment with EKVX NSCLC it was 100%. The growth is 93.9% in the experiment on SN12C renal; 69.5% with UO-31 renal; 125% with TK-10 renal; 96.6% with ACHN renal; 86.9% with CAKI-1 renal; 104% in the experiment on A498 renal. For the same compound, the growth is 98.1% with CCRF-CEM leukemia and 97.8% in the experiment with MOLT-4 leukemia.
With `COc1ccc(-c2c3c(cn2Cc2cccc(OC)c2)-c2oncc2CCC3)cc1`, the growth was 95.1% in the experiment on HCT-15 colon; 109% in the experiment with HT29 colon; 103% in the experiment on SNB-75 CNS; 93.4% in the experiment on SNB-19 CNS; 93.2% with U251 CNS; 85.4% with PC-3 prostate. For the same compound, the growth was 100% in the experiment on SK-MEL-5 melanoma; 79.3% with UACC-62 melanoma; 95.2% with LOX IMVI melanoma; 110% in the experiment on SK-MEL-28 melanoma; 96.2% with SK-MEL-2 melanoma; 97.6% in the experiment with EKVX NSCLC. Besides, the growth with SN12C renal is 96.6%; in the experiment on UO-31 renal, 81%; in the experiment with TK-10 renal, 106%; in the experiment with ACHN renal it was 102%; with CAKI-1 renal, 76.1%; with A498 renal it was 96.8%. For the same compound, the growth is 96.8% with CCRF-CEM leukemia and 98.6% in the experiment with MOLT-4 leukemia.
With `CCOC(=O)c1ccc(NC2=CC(=O)C(C)=C(C)C2=O)cc1`, the growth was 88.5% in the experiment on HCT-15 colon; 110% with HT29 colon; 78.7% in the experiment on SNB-75 CNS; 71.9% in the experiment on SNB-19 CNS; 81.6% in the experiment with U251 CNS; 49% with PC-3 prostate. The growth was 91.6% in the experiment on SK-MEL-5 melanoma; 74.1% with UACC-62 melanoma; 46% in the experiment with LOX IMVI melanoma; 109% with SK-MEL-28 melanoma; 96.1% with SK-MEL-2 melanoma; 94.6% in the experiment on EKVX NSCLC. The growth is 93.8% in the experiment on SN12C renal; 73.9% in the experiment with UO-31 renal; 137% with TK-10 renal; 89.9% with ACHN renal; 69.3% in the experiment with CAKI-1 renal; 84.3% with A498 renal. Besides, the growth in the experiment with CCRF-CEM leukemia was 54.4%; in the experiment with MOLT-4 leukemia, 41.3%.
On to `O=C(/C=C/c1ccc(Cl)c(Cl)c1)Nc1ncc(Cc2ccc(Cl)c(Cl)c2)s1`, for which the growth is 29% with HCT-15 colon; 36.2% in the experiment with HT29 colon; 95.5% in the experiment on SNB-75 CNS; 74% in the experiment on SNB-19 CNS; 58.2% in the experiment on U251 CNS; 45.3% in the experiment with PC-3 prostate. For the same compound, the growth in the experiment on SK-MEL-5 melanoma is 51.4%; with UACC-62 melanoma it was 10.3%; in the experiment with LOX IMVI melanoma, 23.3%; with SK-MEL-28 melanoma, 48.5%; with SK-MEL-2 melanoma, 79.2%; with EKVX NSCLC, 69.8%. Further, the growth in the experiment with SN12C renal was 83.7%; in the experiment with UO-31 renal, 63.5%; in the experiment on TK-10 renal, 95.8%; with ACHN renal, 42.6%; in the experiment with CAKI-1 renal it was 53.9%; in the experiment with A498 renal it was 99.8%. Also, the growth was 71.3% with CCRF-CEM leukemia and 54.8% with MOLT-4 leukemia.
Regarding `CNC(=O)c1cc(N2CCc3cc(NC(=O)Nc4ccc(N5CCN(C)CC5)c(C(F)(F)F)c4)ccc32)ccn1`, the growth was 29.1% with HCT-15 colon; 21.8% in the experiment with HT29 colon; 75.1% in the experiment with SNB-75 CNS; 81.5% in the experiment on SNB-19 CNS; 52.7% in the experiment with U251 CNS; 59.7% with PC-3 prostate. Moreover, the growth was 85.8% in the experiment with SK-MEL-5 melanoma; 104% in the experiment on UACC-62 melanoma; -77.5% (active) in the experiment on LOX IMVI melanoma; 7.33% (active) in the experiment on SK-MEL-28 melanoma; 99.4% in the experiment with SK-MEL-2 melanoma; 82.3% with EKVX NSCLC. The growth in the experiment with SN12C renal is 100%; in the experiment with UO-31 renal, 88.7%; in the experiment with TK-10 renal, 134%; in the experiment on ACHN renal, 85.6%; in the experiment on CAKI-1 renal, 79.9%; in the experiment with A498 renal it was 76.9%. Further, the growth in the experiment on CCRF-CEM leukemia was 5.44% (active); in the experiment with MOLT-4 leukemia it was 17.3%.

The values above are taken from PubChem BioAssay (NCI).
